The text below walks through data of PubChem BioAssay (EPA / NIEHS).

Read-out in assay [1]: Interleukin-6 (IL6), IL6 (gene 3569)
The assay can be described thus: BSK_CASM3C_IL6: BioMAP Diversity Plus: CASM3C Assay for Interleukin-6 (IL6) Biomarker Activity for (AID 2283040). Particulars: primary human coronary artery smooth muscle cells; actives raise or lower the signal.

Read-out in assay [2]: Tissue plasminogen activator (tPA), PLAT (gene 5327)
Kind of assay: BSK_BE3C_tPA: BioMAP Diversity Plus: BE3C Assay for Tissue plasminogen activator (tPA) Biomarker Activity (AID 2283041).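 On outcome: tPA level quantified by ELISA one day after compound addition.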 The conditions noted are these: primary human bronchial epithelial cells; actives raise or lower the signal. A digest of the protocol:
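tPA measured by ELISA 24 h after dosing human primary bronchial epithelial cells (BE3C system). Changes in either direction were fitted against DMSO. Parallel cultures were stained with SRB to flag overt cytotoxicity.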

Read-out in assay [3]: Interleukin-8 (IL8), CXCL8 (gene 3576)
Kind of assay: BSK_CASM3C_IL8: BioMAP Diversity Plus: CASM3C Assay for Interleukin-8 (IL8) Biomarker Activity (AID 2283042).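 Further: IL-8 protein level quantified by ELISA.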 Particulars: primary human coronary artery smooth muscle cells; actives raise or lower the signal.

Read-out in assay [4]: Human Leukocyte Antigen - DR isotype (HLADR), HLA-DRA (gene 3122)
The assay can be described thus: BSK_CASM3C_HLADR: BioMAP Diversity Plus: CASM3C Assay for Human Leukocyte Antigen - DR isotype (HLADR) Biomarker Activity (AID 2283043).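 Further: cell-surface HLA-DR protein level quantified by ELISA.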 Particulars: primary human coronary artery smooth muscle cells; actives raise or lower the signal.

Read-out in assay [5]: Macrophage colony-stimulating factor (MCSF), CSF1 (gene 1435)
Kind of assay: BSK_CASM3C_MCSF: BioMAP Diversity Plus: CASM3C Assay for Macrophage colony-stimulating factor (MCSF) Biomarker Activity (AID 2283044).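 Further: M-CSF protein amount quantified by ELISA after 24 h exposure.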 Particulars: primary human coronary artery smooth muscle cells; actives raise or lower the signal.

Read-out in assay [6]: Low-density lipoprotein receptor (LDLR), LDLR (gene 3949)
The assay can be described thus: BSK_CASM3C_LDLR: BioMAP Diversity Plus: CASM3C Assay for Low-density lipoprotein receptor (LDLR) Biomarker Activity (AID 2283045).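 Further: LDLR protein level on the cell surface quantified by ELISA.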 The conditions noted are these: primary human coronary artery smooth muscle cells; actives raise or lower the signal.

Read-out in assay [7]: Monocyte Chemoattractant Protein-1 (MCP1), CCL2 (gene 6347)
The assay can be described thus: BSK_CASM3C_MCP1: BioMAP Diversity Plus: CASM3C Assay for Monocyte Chemoattractant Protein-1 (MCP1) Biomarker Activity (AID 2283046).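 Further: MCP-1 level quantified by ELISA 24 h after dosing.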 Particulars: primary human coronary artery smooth muscle cells; actives raise or lower the signal.

The nature of assay [8]: BSK_CASM3C_Proliferation: Cell Proliferation Assessment in the BioMAP Diversity Plus: CASM3C Assay (AID 2283047).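 Further: sulforhodamine B total protein stain as relative cell number at 560 nm; sub-confluent cells exposed 48 h before staining; fitted both ways against DMSO so gain or loss of cell number.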 Particulars: primary human coronary artery smooth muscle cells.
Read-out in assay [9]: Monokine induced gamma interferon (MIG), CXCL9 (gene 4283)
Kind of assay: BSK_CASM3C_MIG: BioMAP Diversity Plus: CASM3C Assay for Monokine induced gamma interferon (MIG) Biomarker Activity (AID 2283048).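 Further: MIG protein level measured by ELISA.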 Particulars: primary human coronary artery smooth muscle cells; actives raise or lower the signal.

Read-out in assay [10]: serum amyloid A (SAA), SAA1 (gene 6288)
The assay can be described thus: BSK_CASM3C_SAA: BioMAP Diversity Plus: CASM3C Assay for serum amyloid A (SAA) Biomarker Activity (AID 2283049).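 Further: SAA protein level quantified by ELISA.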 The conditions noted are these: primary human coronary artery smooth muscle cells; actives raise or lower the signal.

Assay [11] can be described thus: BSK_CASM3C_SRB: Viability Assessment in the BioMAP Diversity Plus: CASM3C Assay (AID 2283050).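 Further: total protein by SRB staining as cytotoxicity measure in parallel cultures; cells exposed to compound for 24 h.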 The conditions noted are these: primary human coronary artery smooth muscle cells.
Read-out in assay [12]: Thrombomodulin, THBD (gene 7056)
The assay can be described thus: BSK_CASM3C_Thrombomodulin: BioMAP Diversity Plus: CASM3C Assay for Thrombomodulin Biomarker Activity (AID 2283051).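 Further: thrombomodulin protein level measured by ELISA 24 h after dosing.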 Particulars: primary human coronary artery smooth muscle cells; actives raise or lower the signal.

Read-out in assay [13]: Tissue Factor, F3 (gene 2152)
Kind of assay: BSK_CASM3C_TissueFactor: BioMAP Diversity Plus: CASM3C Assay for Tissue Factor Biomarker Activity (AID 2283052).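 Further: cell surface tissue factor protein level read by ELISA.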 Particulars: primary human coronary artery smooth muscle cells; actives raise or lower the signal.

Read-out in assay [14]: Interferon-gamma inducible Protein 10 (IP10), CXCL10 (gene 3627)
Kind of assay: BSK_hDFCGF_IP10: BioMAP Diversity Plus: hDFCGF Assay for Interferon-gamma inducible Protein 10 (IP10) Biomarker Activity (AID 2283053). The conditions noted are these: primary human foreskin fibroblasts; actives raise or lower the signal. An outline of the steps:
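ELISA quantification of IP-10 after a 24 h chemical exposure of human dermal foreskin fibroblast primary cultures. Both increases and decreases versus DMSO fitted.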

Read-out in assay [15]: Urokinase-type plasminogen activator receptor (uPAR), PLAUR (gene 5329)
The assay can be described thus: BSK_CASM3C_uPAR: BioMAP Diversity Plus: CASM3C Assay for Urokinase-type plasminogen activator receptor (uPAR) Biomarker Activity (AID 2283054).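 Further: cell-surface uPAR protein level quantified by ELISA.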 Particulars: primary human coronary artery smooth muscle cells; actives raise or lower the signal.

Read-out in assay [16]: Vascular cell adhesion molecule 1 (VCAM1), VCAM1 (gene 7412)
The assay can be described thus: BSK_CASM3C_VCAM1: BioMAP Diversity Plus: CASM3C Assay for Vascular cell adhesion molecule 1 (VCAM1) Biomarker Activity (AID 2283055).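 Further: VCAM-1 protein level quantified by ELISA on the cells.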 The conditions noted are these: primary human coronary artery smooth muscle cells; actives raise or lower the signal.

Read-out in assay [17]: Collagen III, COL3A1 (gene 1281)
The assay can be described thus: BSK_hDFCGF_CollagenIII: BioMAP Diversity Plus: hDFCGF Assay for Collagen III Biomarker Activity (AID 2283056). The conditions noted are these: primary human foreskin fibroblasts; actives raise or lower the signal. An outline of the steps: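 Human foreskin primary fibroblasts were exposed to test chemicals for 24 h, after which collagen III was quantified by ELISA. Activity was fitted bidirectionally against DMSO as negative control and baseline.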

Read-out in assay [18]: Epidermal growth factor receptor (EGFR), EGFR (gene 1956)
Kind of assay: BSK_hDFCGF_EGFR: BioMAP Diversity Plus: hDFCGF Assay for Epidermal growth factor receptor (EGFR) Biomarker Activity (AID 2283057). Particulars: primary human foreskin fibroblasts; actives raise or lower the signal. A digest of the protocol: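 EGFR levels by ELISA in human dermal fibroblast cultures, 24 h post-treatment, fitted bidirectionally versus DMSO. Parallel wells stained with sulforhodamine B to detect overt cytotoxicity.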

Read-out in assay [19]: Interleukin-8 (IL8), CXCL8 (gene 3576)
The assay can be described thus: BSK_hDFCGF_IL8: BioMAP Diversity Plus: hDFCGF Assay for Interleukin-8 (IL8) Biomarker Activity (AID 2283058). Particulars: primary human foreskin fibroblasts; actives raise or lower the signal. An outline of the steps: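 hDFCGF human dermal fibroblasts; 24 h chemical exposure; IL-8 by ELISA; bidirectional curve fit vs DMSO baseline; gain or loss of signal scored.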

Assay [20] is described as follows: BSK_hDFCGF_Proliferation: Cell Proliferation Assessment in the BioMAP Diversity Plus: hDFCGF Assay (AID 2283059).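 Further: curves fitted for both rise and fall of signal versus DMSO baseline.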 Particulars: primary human foreskin fibroblasts. A digest of the protocol:
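Steps: dose primary human dermal fibroblasts (foreskin); […] fix in 10% TCA; stain with 0.1% SRB; read 560 nm; fit gain or loss of signal against DMSO.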

Active and inactive are the calls of the source. How the source made its calls: active means hit-call score of the fitted dose curve at least 0.9, where 1 is the maximum; inactive means score below 0.9.

As for `CC/C=C\C/C=C\C/C=C\CCCCCCCC(=O)OC`, the AC50 is 31.5 µM (active) in [1]; 9.51 µM (active) in assay [2]; 32.2 µM (active) in assay [3]; 12.1 µM (active) in [4]; 22.6 µM (active) in [5]; 28.7 µM (active) in [6]. For the same compound, the concentration at half-maximal activity (AC50) in assay [7] is 29.7 µM (active); in assay [8] it was 8.6 µM (active); in assay [9], 29.3 µM (active); in [10] it was 26 µM (active); in assay [11] it was 15.2 µM (active); in assay [12] it was 36.2 µM (active). In addition, the concentration at half-maximal activity (AC50) is 13.9 µM (active) in assay [13]; 10.7 µM (active) in assay [14]; 29.7 µM (active) in [15]; 14.8 µM (active) in assay [16]; 5.53 µM (active) in [17]; 20 µM (active) in [19]. For the same compound, the half-maximal activity concentration (AC50) in assay [20] is 1.68 µM (active). For the same compound, in assay [18], the outcome was inactive.

Regarding `Nc1ccc(C(=O)O)cc1`, the result in assay [1], in assay [2], in [3], in assay [4], in assay [5] and in [6] was inactive. Further, the result in assay [7], in assay [8], in assay [9], in [10], in assay [11] and in assay [12] was inactive. Moreover, the outcome in assay [13], in [14], in [15], in assay [16], in [17] and in assay [18] was inactive. The result in [19] and in assay [20] was inactive.

On to `C=C(C)C(=O)OCCCCCCCCCCCC`, for which the outcome in [1], in [2], in assay [3], in assay [4], in [5] and in assay [6] was inactive. Further, the result in assay [7], in assay [8], in [9], in assay [10], in assay [11] and in assay [12] was inactive. The result in assay [13], in assay [14], in assay [15], in [16], in assay [17] and in [18] was inactive. Further, the result in assay [19] was inactive. For the same compound, the AC50 in assay [20] is 11.7 µM (active).

Turning to `CCN1CN(CC)CN(CC)C1`, the result in assay [1], in [2], in assay [3], in [4], in [5] and in [6] was inactive. Besides, the outcome in assay [7], in assay [8], in assay [9], in assay [10], in [11] and in assay [12] was inactive. Moreover, the outcome in assay [13], in assay [14], in [15], in assay [16], in [17] and in [18] was inactive. The result in assay [19] and in assay [20] was inactive.

As to `CC=C(C)C=CC=C(C)C`, the outcome in assay [1], in [3], in assay [6], in assay [7], in [9] and in assay [10] was inactive. Also, the outcome in assay [11], in [12], in assay [14], in assay [15], in assay [17] and in assay [18] was inactive. In addition, in assay [19], the outcome was inactive. Besides, the AC50 in [2] is 3.97 µM (active); in assay [4], 3.97 µM (active); in assay [5], 0.46 µM (active); in assay [8], 24 µM (active); in [13] it was 3.97 µM (active); in assay [16] it was 16.8 µM (active). In [20], the AC50 was 15.7 µM (active).

Turning to `C=CC(=O)NCOCCCC`, the outcome in [1], in [2], in assay [3], in assay [4], in assay [5] and in [6] was inactive. Also, the result in [7], in assay [8], in assay [9], in assay [10], in assay [11] and in assay [12] was inactive. Moreover, the outcome in [13], in assay [14], in assay [15], in assay [16], in [17] and in assay [18] was inactive. Besides, the result in [19] and in assay [20] was inactive.

As to `O=C(O)C(F)(F)C(F)(F)C(F)(F)C(F)(F)C(=O)O`, the result in [1], in assay [2], in [3], in [4], in assay [5] and in [6] was inactive. Also, the result in [7], in assay [8], in [9], in assay [10], in assay [11] and in assay [12] was inactive. In addition, the result in assay [13], in [14], in [15], in [16], in assay [17] and in [18] was inactive. Also, the result in assay [19] and in assay [20] was inactive.
